# Screens: PubChem, National Center for Advancing Translational Sciences (NCATS)
# FMDV antiviral – antivirals against foot and mouth disease virus; FMDV antiviral cell assay, firefly luciferase signal; Potency, µM (doses to about 57.5 µM), for inactives: top-dose activity change, negative = inhibition, usual class: inhibitors; actives 0.23% (n = 120,000); further: nearly all actives have a fitted effect of over 60% in size
# FMDV Renilla – antivirals against foot and mouth disease virus replicon; FMDV replicon cells, Renilla luciferase signal; Potency, µM (titrated, usually from 57.5 µM), inactives show at the highest dose activity change, negative = inhibition, most hits filed as inhibitors; actives 0.32% (n = 120,000); further: nearly all actives have a fitted effect of over 55% in size
# Active calls of the source: *; ? = inconclusive; [ ] = remark or other dose. An excerpt weighted towards active compounds, which were near 0.4% of everything screened. The call rests on the fitted dose curve. On the % scale 0 is the no-effect control and ±100 the full control effect; potency means the concentration at half of the fitted maximal effect.
SMILES,FMDV antiviral,FMDV Renilla
Cc1cc(Br)ccc1NC(=O)c1nc2ccccc2nc1N1CCN(C)CC1,-15%,-18%
Cc1ccc(OCC(=O)Nc2nnc(SCc3cc(=O)c4ccccc4[nH]3)s2)cc1,-1%,-8%
Cc1cccc(-n2nnnc2C2(Nc3ccccc3)CCCC2)c1,7%,184%
O=C(Nc1ccc(OC2CCCC2)cc1)c1ccncc1,-25%,5µM*
COc1cccc(N2CCN(c3ccc(NC(=O)c4ccc(C)cc4)cc3C(=O)O)CC2)c1,64%,6%
CCCCCCNc1nc2c(c(=O)n(C)c(=O)n2C)n1CCC,?,20µM*
CCOC(=O)C1CCN(Cc2cc(=O)oc3cc(C)c(O)cc23)CC1,6%,-3%
CCC(C)NC(=O)N(C)C1CCN(c2ccc(Cl)cc2)CC1 (stereo not drawn),?,13µM*
Cc1cc(C)cc(-n2ccnc2SCC(=O)Nc2ccccc2F)c1,?,20µM*
Cc1ccc(NC(=O)c2ccc3c(c2)NC(=O)c2ccccc2S3)cc1,?,6.3µM*
Cc1ccc(-c2cc(C(=O)OCC(=O)N3CCCC3=O)c3ccccc3n2)o1,46%,-7%
COc1ccc2c(C)c(CCC(=O)NCc3ccc(S(=O)(=O)N(C)C)cc3)c(=O)oc2c1,-6%,-16%
CCC(C)c1ccc(-c2csc(NC(=O)c3cnc4c(c3)c(=O)n(C)c(=O)n4C)n2)cc1 (stereo not drawn),119%,-8%
Cc1cc(C(=O)OCC(=O)Nc2cccc(F)c2)c2ccccc2n1,17%,11%
COc1cc(C2CC(=O)N(c3sc4c(c3C#N)CCCC4)C3=C2C(=O)CCC3)cc(OC)c1OC (stereo not drawn),5%,-2%
O=C(COc1ccc2c(-c3ccc(F)cc3)noc2c1)OCc1ccccc1,2.8µM*,1%
O=C(NCc1n[nH]c(=O)c2ccccc12)c1ccccc1Cl,19%,3%
Cc1cc(C)c(NC(=O)Cn2nnc(C(=O)NCc3cccs3)c2N)c(C)c1,35µM*,-3%
COC(=O)c1c(C)[nH]c(C(=O)C(C)OC(=O)c2ccc(F)cc2)c1C (stereo not drawn),6%,15%
Cc1ccccc1-n1nc(CO)c(C(=O)NCC(c2ccccc2)c2ccccc2)n1,?,8.9µM*
CN(Cc1ccc2ccccc2c1)C(=O)CN(C)c1ncnc2nc[nH]c12,32µM*,?
COc1cc(NC(=O)CCc2c[nH]c3ccccc23)cc(OC)c1,6%,-6%
O=C(Nc1nc(-c2ccc(Cl)cc2)cs1)c1ccc(CN2CCOCC2)cc1,14µM*,?
Cc1cccc(-n2nnnc2Sc2nnnn2-c2ccccc2)c1C,-27%,?
COc1ccc(N2CCN(C(=O)CCc3c(C)nc4cc(-c5cccc(F)c5)nn4c3C)CC2)cc1,25µM*,-4%
SMILES,FMDV antiviral,FMDV Renilla
N#CCCN(C(=O)CN1CCCC1c1ccc(Cl)c(Cl)c1)c1ccccc1F (stereo not drawn),-7%,-7%
Cc1cccc(Oc2ccc(NC(=O)c3ccc4c(c3)NC(=O)CS4)cc2)c1,?,22µM*
COc1ccc2c(C)c(CC(=O)NCc3ccccc3)c(=O)oc2c1OC,12%,3%
Cc1nc(C)c(-c2ccc(SCC(=O)Nc3ccc(Br)cc3)nn2)s1,?,2.8µM*
COCCN(Cc1cccs1)C(=O)COc1ccc2c(C)cc(=O)oc2c1,0%,0%
COC(=O)c1ccc(CN(C)C(=O)CCc2ncc(-c3ccccc3F)o2)cc1,53%,11%
O=C(Nc1ccc(Oc2ccccc2)cc1)c1cccc(CN2CCCC2=O)c1,?,7.9µM*
O=Cc1cc(Cl)c(O)c(Br)c1,5%,-6%
N#Cc1nc(-c2ccco2)oc1N1CCN(C(=O)c2ccccc2Cl)CC1,-8%,0%
N#Cc1cccc(C(=O)Nc2ccc(Cl)cc2C(F)(F)F)c1,17%,20%
Cc1cc(C(=O)NCc2ccc(CN3CCCC3)cc2)sc1C,25%,9%
Brc1ccc(CN2CCc3nc(N4CCN(c5ncccn5)CC4)ncc3C2)cc1,-25%,?
Cc1ccccc1OCC(O)CN1CCN(c2nccs2)CC1 (stereo not drawn),-5%,-12%
COCCN(CCOC)C(=O)c1ccc(Cl)cc1F,-1%,-8%
C=C(C)COc1ccc2c(C)c(CC(=O)NCCc3ccc(S(N)(=O)=O)cc3)c(=O)oc2c1,4µM*,3.5µM*
O=C(COc1ccc(Br)cc1)Nc1ccc2c(=O)c3ccccc3oc2c1,101%,-1%
Cc1ccc(Nc2nc(C(=O)N3CCC(C(=O)NCc4ccccc4)CC3)cs2)cc1,48%,11%
Cc1ccc(C)c(-c2csc(Nc3ccc(S(=O)(=O)Nc4nc(C)cc(C)n4)cc3)n2)c1,-20%,62%
COc1cccc(C(=O)/C(=C/c2ccccn2)c2nc3ccccc3o2)c1,-105%,?
COc1ccc(/C=C/C(=O)Oc2ccc(Br)cc2)cc1,22%,14%
CCS(=O)(=O)c1ncc(Cl)c(C(=O)Nc2c(C(=O)Nc3cccc(C)c3)oc3ccccc23)n1,42%,10%
CCC(NC(=O)C1CCN(C(=O)c2cccc3ccccc23)CC1)c1ccc(Cl)cc1 (stereo not drawn),-12%,30%
Cc1cccc(NC(=O)c2ccc3c(c2)NC(=O)CS3)c1,134%,-3%
CC(C)c1ccc(C(=O)Cn2cnc3c2c(=O)n(C)c(=O)n3C)c(C(C)C)c1,10µM*,10µM*
Cc1ccc(C(=O)c2c(C)c(CCC#N)n3ccccc23)cc1,2%,6%
SMILES,FMDV antiviral,FMDV Renilla
O=C(CSc1c2c(nc3ccc(Cl)cc13)CCCC2)Nc1nc2ccccc2s1,38%,33%
Nc1nccnc1C(=O)NCc1cccnc1,-7%,-16%[1.06 µM]
CCN(CC)c1ccc(Nc2nc(N3CCOCC3)c3ccccc3n2)cc1,?,20µM*
O=S(=O)(Nc1cccc(C(F)(F)F)c1)c1ccc(-c2cnc(C3CC3)o2)cc1,?,-90%
Cc1nc2cc(-c3ccccc3)nn2c(C)c1CCC(=O)Nc1ccc(F)cc1,3.2µM*,-3%
NC(=O)C(Cc1ccccc1)NS(=O)(=O)c1ccc(Cl)s1 (stereo not drawn),-18%,-2%
CCc1nc(CN2C(=O)COc3ccc(S(=O)(=O)NC4CCCCCCC4)cc32)no1,3%,189%
Cc1cc(C(C#N)c2ccc(Cl)cc2)c(Cl)cc1NC(=O)c1cc(I)cc(I)c1O (stereo not drawn),-31%[11.5 µM],11µM*
COc1ccccc1CNC(=O)Cn1c(=O)oc2cc(S(=O)(=O)N3CCC(C)CC3)ccc21,28µM*,?
Cc1cc(SCC(=O)NC(C)C(C)C)nc2c(C)cccc12 (stereo not drawn),0%,0%
Cc1nc2cc(-c3ccccc3)nn2c(C)c1CCC(=O)Nc1ccc(F)cc1F,?,-8%
COc1ccc(Nc2cc(C)nc(Nc3ccc(NC(=O)CC(C)(C)C)cc3)n2)cc1,?,22µM*
O=C(CCCc1c[nH]c2ccccc12)Nc1ccc2ncccc2c1,0%,5%
CCn1c2c(c(=O)n3ncc(C(=O)Nc4cc(Cl)ccc4OC)c13)CN(Cc1ccc(OC)cc1)CC2,-21%,11%
Cc1oc(-c2cccs2)nc1CC(=O)NCC1CCCO1 (stereo not drawn),7%,-10%
C=CCNC(=O)NC(=O)COC(=O)c1c(C)c(CC)nc2ccccc12,18µM*,25µM*
COc1ccccc1OCCn1cc(C(C)=O)c2ccccc21,?,16µM*
CC(C)n1nc(C(=O)N2CCSCC2)c2ccccc2c1=O,7%,-4%
COC(=O)C1=C(C)OC(=O)C1(NC(=O)c1ccccc1)C(F)(F)F (stereo not drawn),10%,2%
